Laboratory results published in PubChem BioAssay AID1345083 (National Center for Advancing Translational Sciences (NCATS), 2018).
Screen size: about 94,000 compounds; about 6,200 (6.6%) were called active. About 31% were inconclusive and are not listed. The sample holds actives, similar compounds and a random draw of the others, so the mix is not that of the screen. Values without a mark were called inactive. Calls come from the whole dose curve; as a rule, active = well fitted inhibition curve with a large enough effect; inconclusive = small, poorly fitted or top-dose-only effect; inactive = flat fitted curve, though single readings scatter.

Assay: Cytotoxic Profiling in HEK 293 Cell Line of Diverse Libraries Using Quantitative High-Throughput Screening; note: nearly all actives have a fitted effect of over 60% in size
Conditions: HEK 293 viability, ATP luminescence (CellTiter-Glo), 48-72 h; series mostly up to 115 µM; activity change, negative = cytotoxicity: at the top concentration
Outline: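 Viability of HEK 293 cells, plated at 250 cells/well, was judged by cellular ATP after compound treatment for 48 or 72 hr. Luminescence was imaged 10 min after CellTiter-Glo addition at room temperature.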
% is set by controls: 0 for no effect and ±100 for the full control effect; potency is the fitted concentration of half-maximal effect.

Structure (SMILES) | activity change, negative = cytotoxicity | outcome | Potency
Cc1ccccc1N1Cc2c(NCC(C)(C)C)ncnc2N(C)CC1=O | -13.2% |  | 
COc1ccc(-c2noc(CN3CCCC(C(=O)c4cccnc4)C3)n2)c(OC)c1OC (configuration not stated) | -24.8% |  | 
O=C(Nc1cccc(-n2cccn2)c1)C1CCCN(C2CCN(Cc3ccco3)CC2)C1 (configuration not stated) | -1.69% |  | 
COc1ccc(CC(=O)N2CCC(Cc3nc(C(C)C)no3)CC2)cc1Cl | -27.9% |  | 
CS(=O)(=O)N1CCCN(C(=O)Cc2cccc(F)c2)CCNC(=O)CC1c1ccccc1 (configuration not stated) | -0.201% |  | 
CN1CCC(N2CC[C@H](c3nc4ccccc4s3)C2)CC1 |  |  | 31.6 µM (active)
O=C(O)CCC(=O)N1Cc2[nH]cnc2C[C@H]1c1nc(-c2ccc3ccccc3c2)no1 |  | inactive | 
COc1ccc(F)cc1-c1ccc(CN2CCC(N[S+](=O)([O-])c3ccccc3)C2)cc1 (configuration not stated) |  |  | 44.7 µM (active)
CC(=O)Nc1ccc(CN2CCn3c(nnc3-c3ccccc3)C2)cc1 | -4.01% |  | 
O=C(NCCc1ccccc1)c1nc2sccn2c1-c1ccccc1 | -15.6% |  | 
CCCNC(=O)N(C1CCOCC1)C1CCN(C(=O)c2ccc(F)c(F)c2)CC1 |  | inactive | 
Cn1cnc(S(=O)(=O)N[C@@H]2CCOC[C@H]2Oc2ccc(C(N)=O)cc2)c1 | 3.24% |  | 
CN(Cc1cccn1C)Cc1ccnn1C |  |  | 100 µM (active)
O=C(c1ccn[nH]1)N1CCC[C@H](n2c(=O)n(CC3CC3)c3cccnc32)C1 | -3.78% |  | 
CCCCc1cc(C[C@H]2CNCC[C@H]2CC(=O)N(CC)CC)no1 | -22.1% [at 172 µM] |  | 
F[C@@H]1CN(C2CCC2)C[C@@H]1OCc1nc2ncccc2[nH]1 | -5.83% [at 230 µM] |  | 
COc1ccc(CNC(=O)N2CC3CN(C)CC(C2)O3)cc1 |  | inactive | 
Cc1nc(CC(=O)N2C[C@@H](CN3CCCCCC3)[C@@H](CO)C2)cs1 | -2.94% |  | 
COCCNC(=O)N1CCc2nn(Cc3ccccc3)c(=O)n2CC1 | -1.17% |  | 
CNC(=O)[C@@H]1CN(C(=O)c2cnc(C)cn2)C[C@H]1COC | -3.77% |  | 
COCc1cc(=O)n(CC(=O)Nc2ccc(Cl)cc2)c(N2CCOCC2)n1 |  | inactive | 

Structure (SMILES) | activity change, negative = cytotoxicity | outcome | Potency
O=C(NC1CC1)c1ccc(CC2CCN(C(=O)c3ccccn3)CC2)cc1 | -25.9% |  | 
COc1cccc(NC(=O)c2cnc3n[nH]c(-c4ccc(OC)cc4C)c3n2)c1 |  |  | 100 µM (active)
CN(C)C1(CC2CC2)CCN(C(=O)c2ccsc2)CC1 | 1.08% |  | 
CC1=NOC2(CCN(Cc3ccncc3)CC2)C1 |  | inactive | 
Cc1oc(-c2cccc(Cl)c2)nc1CN1CCCC(C(N)=O)C1 (configuration not stated) | -17.1% |  | 
Cc1nc(CCNC(=O)NC2CCCC2)no1 | 0.591% |  | 
CCN(CCn1cccn1)Cc1cnc(S(=O)(=O)Cc2ccccc2)n1CC(C)C | -18.6% |  | 
O=C(O)CN1CCNc2nc(CNc3ccc(F)cc3)n(Cc3ccccc3)c2C1=O |  | inactive [at 172 µM] | 
CC(c1ccon1)N(C)Cc1cnc(S(=O)(=O)C(C)C)n1Cc1ccccc1F (configuration not stated) | -13.1% |  | 
C=CCNC(=O)c1cn2c(n1)CN(C(=O)c1ccccc1F)CC2 | 2.59% |  | 
O=C(Cn1nc(-c2ccco2)ccc1=O)NC1CCCc2c1[nH]c1c(Cl)cccc21 (configuration not stated) | 1.59% |  | 
O=C(Nc1ccccc1)O[C@@H]1CO[C@H]2[C@@H]1OC[C@@H]2NS(=O)(=O)c1cccc2cccnc12 | -18.1% |  | 
Cn1c([C@H]2CCN(C3CCOCC3)C2)nc2ccccc21 |  | inactive | 
COc1ccc(-c2nc(CN3CCOC(CN)C3)c(C)o2)c2ccccc12 (configuration not stated) |  |  | 31.6 µM (active)
CCOC(=O)c1ccc(NC(=O)CCn2ccn3nc4c(c3c2=O)CCCC4)cc1 |  | inactive | 
Cc1ccc(-n2c(C3CCN(C(=O)c4ccoc4)CC3)n[nH]c2=O)cc1 | -4.39% |  | 
O=C(C1CC=CC1)N1CCC2(CC1)NCCc1c2[nH]c2ccccc12 |  |  | 39.8 µM (active)
CNC(=O)[C@@H]1C[C@@H](O)CN1C1CCN(C(=O)C2(c3ccccc3)CC2)CC1 | -19.2% |  | 
O=C(CC1CCCC1)N1CCOc2ccc(CN3CCCCC3)cc2C1 |  | inactive | 
CCOc1ccc(NC(=O)C2(Cc3cccnc3)CCCCC(=O)N2)cc1 (configuration not stated) | -22.4% |  | 
O=C(NCCCn1cccn1)C1CCCCc2nnc(-c3ccccc3)n21 (configuration not stated) | -10.7% |  | 

Structure (SMILES) | activity change, negative = cytotoxicity | outcome | Potency
O=C(c1ccc(F)cc1)N1CCC(N2CC3CC(C2)[C@H]2CCCC(=O)N2C3)CC1 (some centres not stated) | 5.13% |  | 
COCc1nc(-c2ccc(NC(=O)Cn3nc4c(cc3=O)CCCC4)cc2)n[nH]1 | -7.47% |  | 
CN1CCCN(c2ccc(C(=O)N3CCC(N4CCOCC4)CC3)cn2)CC1 | -2.17% |  | 
COc1cccc(C(=O)N2CCC(Cc3nc(-c4cnccn4)no3)CC2)c1 | -10.7% |  | 
O=C(NCc1ccccc1Cl)c1cn2cc(-c3ccc(C(F)(F)F)cc3)sc2n1 | -12.3% |  | 
CC1=NS(=O)(=O)N(Cc2ccc(Cl)cc2)C=C1C(=O)O | -2.93% |  | 
COc1ccc(-c2cc(C[C@H]3CNCC[C@H]3CC(=O)NCCN(C)C)no2)cc1 | 0.101% [at 172 µM] |  | 
CCCN(CC1CCOC1)C(=O)Nc1cc(C)ccc1OC (configuration not stated) | 4.73% |  | 
COc1ccc(CNC(=O)N2CCC3(CC2)CC(OCC2CC2)CCO3)cc1 (configuration not stated) | -2.8% |  | 
Cc1cccc(-c2cccc(NC(=O)C3CCCN(C(=O)CC(F)(F)F)C3)c2)c1 (configuration not stated) |  |  | 31.6 µM (active)
CC1(C)[C@H](Cc2cc(-c3ccccc3)on2)C[C@@H]1NCC1CC1 |  |  | 100 µM (active)
COc1ccc(OCc2nc(C(=O)N3CCCC(C)(CO)C3)co2)cc1 (configuration not stated) | -24.8% |  | 
COc1ccc(CN2CCC[C@H]2c2nc(-c3ccc(N(C)C)nc3)no2)c(O)c1 | -5.35% [at 172 µM] |  | 
O=C(CN1C(=O)NC2(CCOCC2)C1=O)Nc1cccc(Br)c1 | -9.49% |  | 
O=[S+]1([O-])NC2(CCN(Cc3ccccc3)CC2)COc2ccccc21 |  | inactive | 
Cc1noc(C)c1S(=O)(=O)N[C@@H]1C[C@H](Cn2cc(C3CC3)nn2)[C@@H](O)[C@H]1O | -1.11% [at 172 µM] |  | 
COc1cccc(CN2CCC(N3C(=O)c4c(c(C)nn4-c4ccccc4)C3C3CC3)CC2)c1 (configuration not stated) |  |  | 35.5 µM (active)
NS(=O)(=O)c1ccc(F)c(C(=O)NCc2noc(-c3ccco3)n2)c1 | -23.5% |  | 
Cc1ccc(N2Cc3c(NCC4CC4)ncnc3N(C)CC2=O)cc1 | -6.31% [at 172 µM] |  | 
CC1(C(=O)N2CCN(Cc3ccccc3)CC2)CCOCC1 | -6.51% [at 172 µM] |  | 
